40 compounds from PubChem BioAssay (NCI) can be followed below.

About 83,000 compounds went through this panel and 20% of them were active in at least one assay; those are over-represented in the sample as a whole.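 Single-dose data. Exposure time 48 hours. Values below 10 considered active.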 The source made the active and inactive calls.

The assay concerns HL-60(TB) leukemia. Nature of the assay: NCI-60 one-dose screen, 48 h (100 = growth as untreated, 0 = no growth, -100 = all killed). The following applies: 10 µM unless noted.
With `COc1ccc2c(ccc[n+]2C)c1`, the growth is 132% (inactive).

Turning to `Oc1ccccc1O`, the growth is 55.8% (inactive).

`COc1cc(-c2cc(-c3ccc(Nc4ncnc5cc(Cl)ccc45)cc3)nc(N3CCN(C)CC3)n2)cc(OC)c1OC`: the growth is 76.4% (inactive).

In the case of `CNC(=O)Nc1ccc(-c2ccc3ncnc(Nc4cccc(Cl)c4)c3c2)cc1`, the growth is 76.2% (inactive).

With `OCCNc1nc(NCCO)nc(Nc2ccc(C3=NN(c4cc(Cl)cc(Cl)c4)C(c4ccccc4)C3)cc2)n1` (stereo not given), the growth is 61.7% (inactive).

Turning to `C/C(CCC(=O)O)=N/Nc1ccc([N+](=O)[O-])cc1`, the growth was 31.9% (inactive).

Take `COC(=O)C1(C)Cc2cc(OC(C)=O)c(OC(C)=O)cc2N1` (stereo not given): the growth was 19.8% (inactive).

Consider `Nc1nc(N)c2c(n1)NC(c1ccc(Cl)cc1)C1CCc3ccccc3C1=N2` (stereo not given), for which the growth was 13.5% (inactive).

`Cc1cc(O)ccc1C1=NN(c2ccc(S(C)(=O)=O)cc2)C(=O)CC1`: the growth was 52.6% (inactive).

Turning to `CC/C(=C(\CC)c1ccc(OCCN(CC)CC)cc1)c1ccc(OCCN(CC)CC)cc1`, the growth is -3.52% (active).

In the case of `Cc1nc2nc(N)nc(N)c2nc1C`, the growth is 94.2% (inactive).

With `CCCCCCCC(=O)SCC/C=C/[C@@H]1CC(=O)NCc2cccc(n2)CN(Cc2ccc(Cl)cc2)CC(=O)N[C@@H](C(C)C)C(=O)O1`, the growth is 13% (inactive).

Consider `CC(C)(Sc1cc(C(C)(C)C)c(O)c(C(C)(C)C)c1)Sc1cc(C(C)(C)C)c(OC(=O)CCC(=O)O)c(C(C)(C)C)c1`, for which the growth was 56.1% (inactive).

As for `COc1ccc(-c2ncc(-c3ccccc3)[nH]2)cc1OC`, the growth is -30.2% (active).

Turning to `Clc1nc(Cl)c2ncn(-c3ccccc3)c2n1`, the growth was 46.1% (inactive).

Turning to `COc1ccc(S(=O)(=O)N(C(C)=O)c2ccccc2/C=C/c2cc[n+]([O-])cc2)cc1`, the growth was -27.6% (active).

Take `COC(=O)c1cc(-c2ccc(Cl)c(Cl)c2)[nH]c(=O)c1C#N`: the growth is 101% (inactive).

As for `CN(C)CCOC(=O)Nc1nc2ccc(Sc3ccccc3)cc2[nH]1`, the growth is -6.29% (active).

Take `Cn1c(=O)c2[nH]c(Cc3ccc4c(c3)OCO4)nc2n(C)c1=O`: the growth was 104% (inactive).

Consider `CC1=C2[C@@H](CC1)[C@]1(C)O[C@@](C3CCNCC3)(C[C@H]1OC(=O)CO)[C@H]2OC(=O)/C=C/c1ccccc1`, for which the growth was 97.1% (inactive).

`CCOC(=O)c1ccc2c(c1)nc(-c1ccccc1)n2C1CCCCC1`: the growth was 63.1% (inactive).

With `O=C(Nc1ccc(-n2cc(-c3ccncc3)c(-c3ccc(O)c(Cl)c3)n2)cc1)c1ccc(Cl)c(C(F)(F)F)c1`, the growth is 10.9% (inactive).

`COc1cnc2c(c1)C(=O)c1c-2n(CCCN2CCCC2)c(=O)c2cc(F)ccc12`: the growth was -28.7% (active).

With `OC(COc1cccc2ccccc12)CN1CCN(c2ccccc2Cl)CC1` (stereo not given), the growth is 103% (inactive).

In the case of `CN1CCN(CCOc2ccc(-c3cnc4c(-c5ccc(F)cc5)cnn4c3)cc2)CC1`, the growth was 2.46% (active).

For the compound `C=C(C)[C@@H]1CC[C@]2(C(=O)O)CC[C@]3(C)[C@H](CC[C@@H]4[C@@]5(C)C/C(=C/c6cccc(I)c6)C(=O)C(C)(C)[C@@H]5CC[C@]43C)[C@@H]12`, the growth was 7.47% (active).

As to `C#C[C@@]1(O)[C@@H](CO)O[C@@H](n2cc(Cl)c3c(N)ccnc32)[C@@H]1O`, the growth was -2.37% (active).

Regarding `O=C1c2ccccc2C(=O)c2c([N+](=O)[O-])ccc(Cl)c21`, the growth is 111% (inactive).

For the compound `CCOC(=O)C1=C(C)N=C2SC=C(c3ccc(F)cc3)N2[C@H]1c1cn(-c2ccccc2)nc1-c1ccc(Cl)cc1`, the growth is 88.3% (inactive).

Take `Cl.Fc1c[c-]c(-c2ccccn2)c(F)c1.[Pt].c1ccc([PH+](CC[PH+](c2ccccc2)c2ccccc2)c2ccccc2)cc1`: the growth is -29.2% (active).

With `CNc1ccc(NC)c2c1C(=O)c1ccccc1C2=O`, the growth was 87.3% (inactive).

As for `CCCCCc1ccnc(CC(=O)c2ccc(OC)cc2)c1`, the growth is 110% (inactive).

Regarding `COc1ccc(C2=NN(C(C)=O)C(c3c(C)nn(-c4ccccc4)c3N3CCOCC3)C2)cc1` (stereo not given), the growth was 101% (inactive).

Regarding `CC(O)(c1ccccc1)C(c1ccccc1)C1CCCCN1` (stereo not given), the growth is 78.9% (inactive).

On to `O=c1c2cc(Br)cc(Br)c2nc(-c2ccc(Cl)cc2)n1/N=C\c1ccccc1F`, for which the growth is 82% (inactive).

Regarding `COc1cc(C(C)c2ccc3c(ccn3C)c2)cc(OC)c1OC` (stereo not given), the growth is -12.1% (active).

As to `CCOC(=O)n1cnc2c(Cl)ncnc21`, the growth is 106% (inactive).

Consider `COc1ccc2[nH]c(O)c(/C=c3/ccc4c(c3)N=C(c3ccc(F)cc3)N=4)c2c1`, for which the growth is 99.9% (inactive).

With `CN1c2ccccc2C(C)(C)C12C=Cc1cc(O)ccc1O2` (stereo not given), the growth was -30.1% (active).

In the case of `NC[C@@H]1O[C@H](O[C@@H]2[C@@H](CO)OC(O[C@@H]3[C@@H](O)[C@H](N)C[C@H](N)[C@H]3OC3O[C@H](CN)[C@@H](O)[C@H](O)[C@H]3N)[C@@H]2O)[C@H](N)[C@@H](O)[C@@H]1O` (stereo not given in full), the growth is 94.7% (inactive).
